Test [1] can be described thus: TOX21_p53_BLA_p5_viability: Viability Assessment in the Tox21 HCT-116 p53 Agonism Beta-lactamase Assay, Phase 5 (AID 2283600). Put shortly: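 After the 460/530 nm beta-lactamase measurement, the wells received an ATP-detection luciferase reagent; signal was read 30 min later at RT. Compound treatment lasted 16 h on cells pre-incubated 5 h post-seeding.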
A short description of test [2]: Tanguay_ZF_120hpf_MORT_legacy: (Legacy) Oregon State University Tanguay Lab 120 Hour Post-fertilization zebrafish Assay for Mortality (AID 2283633).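 As to AC50: fitted as increase in binary mortality versus DMSO negative control.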 Put shortly: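 Static waterborne exposure from 6 to 120 hpf at 28C of single dechorionated wild-type (5D) embryos per well, 0.64% DMSO final. Death recorded present/absent by brightfield at 24 and 120 hpf.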
The nature of test [3]: Tanguay_ZF_120hpf_YSE_legacy: (Legacy) Oregon State University Tanguay Lab 120 Hour Post-fertilization zebrafish Assay for Yolk Sac Edema (AID 2283634).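 As to AC50: actives raise the incidence of yolk sac edema above the DMSO baseline.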 The method in brief: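 Presence or absence of yolk sac edema was recorded at 120 hpf in surviving larvae. These were wild-type Tropical 5D embryos, chorion removed at 4 hpf, held in static exposure at 28C from 6 hpf with 0.64% DMSO vehicle.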

The nature of test [4]: Tanguay_ZF_120hpf_EYE_legacy: (Legacy) Oregon State University Tanguay Lab 120 Hour Post-fertilization zebrafish Assay for Eye Malformation (AID 2283636).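 Also: binary presence or absence of eye malformation scored by brightfield in 120 hpf larvae.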 Put shortly: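 Dechorionated wild-type Tropical 5D zebrafish embryos were exposed statically from 6 hpf, one per well, to 120 hpf at 28C in sealed, foil-covered plates with 0.64% DMSO. Eye malformation was scored present/absent by brightfield microscopy against DMSO controls.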

A short description of test [5]: Tanguay_ZF_120hpf_SNOU_legacy: (Legacy) Oregon State University Tanguay Lab 120 Hour Post-fertilization zebrafish Assay for Snout Malformation (AID 2283637). Put shortly:
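Tropical 5D wild-type zebrafish embryos, dechorionated with pronase at 4 hpf, were exposed singly from 6 hpf to 120 hpf statically at 28C in 0.64% DMSO. Snout malformation was scored present/absent by brightfield microscopy, fitted against DMSO.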

Test [6] can be described thus: Tanguay_ZF_120hpf_JAW_legacy: (Legacy) Oregon State University Tanguay Lab 120 Hour Post-fertilization zebrafish Assay for Jaw Malformation (AID 2283638).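 As to AC50: active means more embryos with jaw malformation than DMSO controls.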 Put shortly:
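Binary jaw-malformation call at 120 hpf by brightfield microscopy. Embryos (Tropical 5D strain, chorion removed at 4 hpf) were dosed statically at 6 hpf, one per well, at 28C with 0.64% DMSO. Embryos that died were not scored.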

A short description of test [7]: Tanguay_ZF_120hpf_OTIC_legacy: (Legacy) Oregon State University Tanguay Lab 120 Hour Post-fertilization zebrafish Assay for Otic Vesicle Malformation (AID 2283639). Put shortly: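 Tropical 5D wild-type zebrafish embryos statically exposed in 0.64% DMSO at 28C until 120 hpf; 5uM trimethyltin chloride as positive control. Otic vesicle malformation scored present/absent by brightfield; dead embryos not scored; gain fitted versus DMSO.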

Test [8] is described as follows: Tanguay_ZF_120hpf_PE_legacy: (Legacy) Oregon State University Tanguay Lab 120 Hour Post-fertilization zebrafish Assay for Pericardial Edema (AID 2283640).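 As to AC50: potency for increased incidence of pericardial edema versus DMSO baseline.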 Put shortly: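 Scoring was binary, by brightfield microscopy at 120 hpf, and skipped where mortality occurred. Wild-type embryos were kept under sealed, foil-covered static exposure at 28C in 0.64% (vol/vol) DMSO.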

Test [9] is described as follows: Tanguay_ZF_120hpf_BRAI_legacy: (Legacy) Oregon State University Tanguay Lab 120 Hour Post-fertilization zebrafish Assay for Brain Malformation (AID 2283641). The method in brief: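 Binary brightfield scoring of brain malformation at 120 hpf in Tropical 5D larvae held under static exposure at 28C (0.64% v/v DMSO), non-mortality endpoints skipped if dead. Positive control: 5uM trimethyltin chloride; fit versus DMSO.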

Test [10] is described as follows: Tanguay_ZF_120hpf_SOMI_legacy: (Legacy) Oregon State University Tanguay Lab 120 Hour Post-fertilization zebrafish Assay for Somite Malformation (AID 2283647). The method in brief: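 Binary somite-defect scoring at 120 hpf, omitted for embryos that died, in wild-type (Tropical 5D) zebrafish with chorion removed by pronase at 4 hpf; static exposure began 6 hpf, single embryos per well, 28C, 0.64% DMSO; fitted positive versus DMSO.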

A short description of test [11]: Tanguay_ZF_120hpf_CFIN_legacy: (Legacy) Oregon State University Tanguay Lab 120 Hour Post-fertilization zebrafish Assay for Caudal Fin Malformation (AID 2283649). Put shortly:
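Binary brightfield scoring of caudal fin defects at 120 hpf after static, light-shielded exposure at 28C from 6 hpf. Tropical 5D embryos, chorion removed with pronase at 4 hpf, final DMSO 0.64%.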

Test [12] is described as follows: Tanguay_ZF_120hpf_PIG_legacy: (Legacy) Oregon State University Tanguay Lab 120 Hour Post-fertilization zebrafish Assay for Pigmentation Malformation (AID 2283650). The method in brief:
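Tropical 5D wild-type zebrafish embryos, dechorionated with pronase at 4 hpf, were exposed singly from 6 hpf to 120 hpf statically at 28C in sealed, dark plates with 0.64% DMSO; pigmentation scored present/absent by brightfield microscopy, fitted against DMSO.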

Test [13] is described as follows: Tanguay_ZF_120hpf_CIRC_legacy: (Legacy) Oregon State University Tanguay Lab 120 Hour Post-fertilization zebrafish Assay for Circulatory Malformation (AID 2283651). Put shortly: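 Dechorionated wild-type 5D zebrafish embryos, one per well, statically exposed from 6 to 120 hpf at 28C with 0.64% DMSO; circulatory malformation scored present/absent by brightfield microscopy at 120 hpf, dead embryos excluded.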

The nature of test [14]: Tanguay_ZF_120hpf_SWIM_legacy: (Legacy) Oregon State University Tanguay Lab 120 Hour Post-fertilization zebrafish Assay for Swim Bladder Malformation (AID 2283654).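 Also: swim bladder malformation in each larva scored yes or no under brightfield.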 The method in brief: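 Dechorionated Tropical 5D wild-type embryos, placed singly from 6 hpf, were statically exposed at 28C to 120 hpf with 0.64% DMSO final; swim bladder malformation was scored present/absent by brightfield microscopy, gain of signal relative to DMSO controls.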

A short description of test [15]: Tanguay_ZF_120hpf_TRUN_legacy: (Legacy) Oregon State University Tanguay Lab 120 Hour Post-fertilization zebrafish Assay for Truncated Body (AID 2283655). Put shortly:
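Binary presence/absence of truncated body is recorded at 120 hpf by brightfield, with non-mortality endpoints skipped after death. Exposure is static from 6 hpf in sealed dark plates at 28C, using dechorionated wild-type zebrafish, 0.64% DMSO.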

The nature of test [16]: Tanguay_ZF_120hpf_AXIS_legacy: (Legacy) Oregon State University Tanguay Lab 120 Hour Post-fertilization zebrafish Assay for Body Axis Malformation (AID 2283635).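 As to AC50: potency for an increased fraction of larvae scored with body axis malformation.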 Put shortly:
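Binary scoring of axis defects at 120 hpf under brightfield, fitted positive versus DMSO. Tropical 5D embryos, chorion removed by pronase at 4 hpf, were singly exposed in sealed, dark plates at 28C from 6 hpf; DMSO 0.64% final.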

Read-out in test [17]: solute carrier (SLC22A6), SLC22A6 (gene 9356)
The test is described as follows: LTEA_HepaRG_SLC22A6: Life Technologies and Expression Analysis (LTEA) Assay for solute carrier (SLC22A6) using HepaRG (AID 2283653; active = hit-call score of the fitted dose curve at least 0.9, where 1 is the maximum; inactive = score below 0.9). As to conditions: mRNA level, 48 h; actives raise or lower the signal. The method in brief:
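SLC22A6 transcript was measured by TaqMan qRT-PCR, normalized to three housekeeping genes, after 48 h duplicate exposure of HepaRG cells (100 uM top, half-log steps, 0.5% DMSO); bidirectional fit against vehicle.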

In test [18] the target is Cellular tumor antigen p53 (Homo sapiens) (UniProt P04637). The test is described as follows: TOX21_p53_BLA_p5_ratio: Tox21 HCT-116 p53 Agonism Beta-lactamase Assay, Ratio, Phase 5 (AID 2283599). The method in brief: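 HCT-116 cells carrying a p53-inducible beta-lactamase reporter were seeded at 4000 cells/well and dosed after 5 h with compound in DMSO (217-fold dilution). After 16 h at 37C, CCF4-AM substrate was added for 2 h, and the 460/530 nm emission ratio was scored as gain-of-signal versus DMSO.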

For test [19] the target is unchanged. The test is described as follows: TOX21_p53_BLA_p4_ratio: Tox21 HCT-116 p53 Agonism Beta-lactamase Assay, Ratio, Phase 4 (AID 2283601). The method in brief: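 HCT116 cells carrying an inducible beta-lactamase reporter were plated at 4000 cells/well, rested 5 h, then exposed to compounds in DMSO (217-fold dilution) for 16 h at 37C. CCF4-AM substrate was loaded 2 h at room temperature; 460/530 nm emission ratio scored gain-of-signal versus DMSO.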

The nature of test [20]: Tanguay_ZF_120hpf_PFIN_legacy: (Legacy) Oregon State University Tanguay Lab 120 Hour Post-fertilization zebrafish Assay for Pectoral Fin Malformation (AID 2283648).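 Also: each larva judged yes or no for fin defect by brightfield with dead larvae skipped.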 The method in brief:
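Tropical 5D wild-type embryos, dechorionated with pronase at 4 hpf, were placed singly in wells at 6 hpf and statically exposed until 120 hpf at 28C, sealed and dark, with 0.64% (vol/vol) final DMSO; pectoral fin malformation scored present/absent.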

Among the data in PubChem BioAssay (EPA / NIEHS) are outcome and AC50 values, retold here.

A word on the AC50: it is the concentration at which the activity in the assay is half-maximal.

SMILES strings stand for the structures. Several values for one entry are separate records, joined by “and”; a condition that tells them apart may be missing. Equal entries are not always repeated. Inconclusive results are not listed. Some compounds were tested as several samples or in several runs, with calls that do not always agree. Activity calls are given as the source filed them. The calls were made as follows, unless noted: active = hit-call score of the fitted dose curve at least 0.9, where 1 is the maximum; inconclusive = response in the unintended direction; inactive = score below 0.9.

Sequence of Cellular tumor antigen p53 (Homo sapiens) (P04637 whole entry, looked up): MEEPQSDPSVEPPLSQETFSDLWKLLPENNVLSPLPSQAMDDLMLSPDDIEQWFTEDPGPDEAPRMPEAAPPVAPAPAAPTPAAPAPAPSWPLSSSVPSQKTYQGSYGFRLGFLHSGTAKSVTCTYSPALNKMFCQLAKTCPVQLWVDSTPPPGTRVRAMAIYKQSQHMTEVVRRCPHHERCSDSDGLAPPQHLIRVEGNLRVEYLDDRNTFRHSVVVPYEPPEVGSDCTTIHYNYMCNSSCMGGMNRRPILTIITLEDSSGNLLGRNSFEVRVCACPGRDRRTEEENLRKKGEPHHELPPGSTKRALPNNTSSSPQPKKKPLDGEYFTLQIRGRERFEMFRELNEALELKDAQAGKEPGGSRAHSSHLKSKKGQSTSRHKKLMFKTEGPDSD

Regarding `CC(C)C(=O)OCC(C)(C)C(OC(=O)C(C)C)C(C)C` (stereo not drawn), the result in test [1], in [3], in [4], in [5], in test [7] and in test [9] was inactive. Also, the result in test [10], in test [11], in test [12], in test [13], in test [14] and in [15] was inactive. In addition, the AC50 is 26.2 µM (active) in test [2], 41.6 µM (active) in [6] and 28.8 µM (active) in [8].

For the compound `CC1=C2C[C@H]3[C@@H](CC=C4C[C@@H](O)CC[C@@]43C)[C@@H]2CC[C@]12O[C@@H]1C[C@H](C)CN[C@H]1[C@H]2C`, the call in test [1], in test [2], in test [4], in [7], in test [10] and in test [13] was inactive. For the same compound, the outcome in [17] and in test [15] was inactive. The concentration at half-maximal activity (AC50) is 17.2 µM (active) in [3]; 0.33 µM (active) in test [16]; 21 µM (active) in test [5]; 25.9 µM (active) in test [6]; 20.2 µM (active) in test [8]; 16.6 µM (active) in test [11]. Moreover, the half-maximal activity concentration (AC50) in [12] was 20 µM (active).

`OCC(O)CO`: the call in [1] was inactive.

In the case of `O=C(O)C(F)(F)C(F)(F)C(F)(F)C(F)(F)C(F)(F)F`, the outcome in test [18], in test [19], in test [2], in test [3], in [16] and in test [4] was inactive. For the same compound, the compound was classed as inactive in test [5], in test [6], in [7], in [8], in test [11] and in test [12]. Besides, the call in [13], in test [14] and in [15] was inactive.

Turning to `CO/C=C(/C(=O)OC)c1ccccc1COc1cccc(C(F)(F)F)n1`, the AC50 in test [18] is 4.18 µM (active); in [3] it was 4.88 µM (active); in [16] it was 6.06 µM (active); in test [4] it was 3.83 µM (active); in test [5], 2.99 µM (active); in [6] it was 2.66 µM (active). The half-maximal activity concentration (AC50) is 12.7 µM (active) in test [7]; 2.43 µM (active) in test [8]; 3.77 µM (active) in test [9]; 18.1 µM (active) in test [10]; 5.66 µM (active) in test [20]; 9.15 µM (active) in test [11]. For the same compound, the AC50 in test [12] is 19.7 µM (active); in [13], 9.76 µM (active); in test [14], 14.5 µM (active); in [15], 7.84 µM (active). The result in test [1] and in test [2] was inactive.

For the compound `Clc1ccc(C(c2ccccc2Cl)C(Cl)(Cl)Cl)cc1` (stereo not drawn), the AC50 in test [18] was 72.8 µM (active); in test [1] it was 72.2 µM (active); in test [19], 48.7 µM (active) and 76.4 µM (active). Further, the outcome in [18], in test [1], in test [2], in test [3], in test [16] and in [5] was inactive. Moreover, the outcome in test [7], in [8], in test [11], in test [12], in test [13] and in [14] was inactive. In addition, in [15], the outcome was inactive.

With `O=C(O)C(F)(F)C(F)(F)C(F)(F)C(F)(F)C(F)(F)C(F)(F)C(F)(F)C(F)(F)C(F)(F)F`, the call in test [1], in [2], in [3], in test [16], in [5] and in [6] was inactive. In addition, the call in [7], in test [10], in [11], in test [12], in [13] and in [17] was inactive. In addition, the call in [14] and in test [15] was inactive.

For the compound `ClC1=C(Cl)[C@]2(Cl)[C@@H]3[C@H]4C[C@H]([C@@H]5O[C@H]45)[C@@H]3[C@@]1(Cl)C2(Cl)Cl`, the compound was classed as inactive in test [1], in test [19], in test [2], in [4], in test [5] and in [6]. In addition, the compound was called inactive in test [7], in test [13], in [14] and in test [15]. Moreover, the half-maximal activity concentration (AC50) in [3] is 72 µM (active); in [8], 39 µM (active); in test [10], 65.6 µM (active); in test [11], 66.1 µM (active).
